Hits are enriched below; roughly 3.9% of the tested compounds scored in any of these assays.
HT1080 IDH1KD tx: toxicity to HT-1080 IDH1 knockdown cells (counter line); actives 2% (n = 360,000); Potency, µM (highest dose often 46.1 µM), inactives show at the top dose activity, negative = toxicity, actives largely listed as cytotoxic; HT-1080 IDH1 knockdown viability, ATP luminescence, 48 h; AID 686971;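 further: 0% = DMSO wells and -100% = cell-free medium wells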
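HT-1080-IDH1KD cells (IDH1 knocked down), 750/well in RPMI with 5% FBS, treated with compound 48 h at 37 degrees C. Viability by CellTiter-Glo luminescence, normalised to DMSO and no-cell wells; concentration-response curves classed.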
ATXN viability: cell viability loss in ATXN counter-screen | actives 0.49% (n = 400,000) | S2 cells (HEK-293 line with an ATXN2-luciferase reporter) viability, CellTiter-Fluor protease fluorescence, 24 h | Potency, µM (titrated, usually from 56.7 µM), hits mostly cytotoxic | AID 651635; further: nearly all actives have a fitted effect of over 40% in size
TGFb inhibitor: blocks TGF-b signaling; actives 1.2% (n = 410,000); HepG2 CAGA-GFP TGF-b/SMAD3 reporter, GFP fluorescence, 18 h; TGF-beta stimulated, 500 pg/mL final; Potency, µM (top dose mostly 46.1 µM), without a hit: at the top dose activity, negative = inhibition, most hits filed as inhibitors; further: on the % scale 0 is the no-effect control and ±100 the full control effect; nearly all actives have a fitted effect of over 65% in size
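TGF-beta reporter screen: HEPG2 CAGA-GFP, 1% FBS, 500 pg/mL TGF-beta final, 18 h; per-cell GFP summed per well; curves fitted and categorized by class.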
ATXN2 expr inh: reduces ATXN2 reporter expression in HEK-293 cells | HEK-293 ATXN2-luciferase reporter, luminescence, 24 h | Potency, µM (series often up to 57 µM), inactives show top-dose activity change, negative = inhibition, most hits filed as inhibitors | actives 0.72% (n = 360,000); further: on the % scale 0 is the no-effect control and ±100 the full control effect; nearly all actives have a fitted effect of over 55% in size
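ATXN2-luciferase reporter cells (luciferase flanked by upstream and downstream ATXN2 gene portions) were treated 24 h at 37 °C with compounds at up to 57 uM. SteadyGlo luminescence gave expression; GF-AFC fluorescence gave viability.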
HepG2 tox: counter-screen for TGF-b inhibitors: cytotoxicity in HepG2 cells; HepG2 CAGA-GFP viability, ATP luminescence, 18 h; Potency, µM (highest dose often 46.1 µM), for inactives: top-dose activity change, negative = cytotoxicity, usual class: cytotoxic; actives 0.76% (n = 410,000); AID 588856
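HepG2 CAGA-GFP cells (1000/well, DMEM with 1% FBS) received compound, then TGF-beta at 500 pg/mL final, and were incubated 18 hours at 37 degrees C. Viability was read by CellTiter-Glo luminescence. Media-only wells were set as complete cell-killing and DMSO as no toxicity.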
HT1080NT lethal: kills 2HG-producing HT-1080-NT fibrosarcoma cells; HT-1080-NT fibrosarcoma viability, CellTiter-Glo ATP luminescence, 48 h; Potency, µM (top dose mostly 46.1 µM), inactives show top-dose activity, negative = less viability, most hits filed as cytotoxic; actives 1.6% (n = 360,000);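 further: NT is the 2HG producing partner of a matched IDH1 knockdown line; 0% = DMSO-treated cells and -100% = media-only wells without cells; nearly all actives have a fitted effect of over 55% in size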
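HT-1080-NT fibrosarcoma cells (2HG-overproducing), 750 cells/well in RPMI with 5% FBS, dosed after 2 h and incubated 48 h at 37C. CellTiter-Glo luminescence normalized to DMSO and no-cell wells; concentration-response curves fitted and classed.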
The depositor's hits bear a star; [ ] = another dose, or the depositor's remark. The call rests on the fitted dose curve; in most records, active means well fitted curve in the direction sought with a large enough effect; inconclusive means small, poorly fitted or top-dose-only effect, or another doubt; inactive means no such curve, though single readings can be large; an effect the other way counts as inactive or inconclusive. Potency means the concentration at half of the fitted maximal effect.

What do the screens show for `O=C(Nc1ccc2c(c1)OCO2)C1Cc2c(-c3ccc(Cl)cc3)ccnc2O1` (configuration not stated)?
HT1080 IDH1KD tx: inconclusive; ATXN viability: inconclusive; TGFb inhibitor: inconclusive; ATXN2 expr inh: inconclusive; HepG2 tox: -39%; HT1080NT lethal: 23µM*

Results for CNC(=O)[C@H](CC1=CN=C2C=CCC=C12)NC(=O)[C@@H](CC(=O)NO)CC(C)C ?
ATXN2 expr inh: 0.017µM*

What do the screens show for `Cc1cc(C)nc(Nc2nc(C(N)Cc3ccc(C(F)(F)F)cc3)cs2)n1` (configuration not stated)?
HT1080 IDH1KD tx: inconclusive; ATXN viability: inconclusive; TGFb inhibitor: inconclusive; ATXN2 expr inh: -21%; HepG2 tox: 22µM*; HT1080NT lethal: inconclusive

What do the screens show for `O=C(Nc1ccccc1)C1=C(c2ccccc2)S(=O)(=O)CCS1(=O)=O`?
HT1080 IDH1KD tx: 3.3µM*; ATXN viability: 8.9µM*; TGFb inhibitor: 2.5µM*; ATXN2 expr inh: 5.6µM*; HepG2 tox: 2.5µM*; HT1080NT lethal: 23µM*

What do the screens show for `COc1ccc(-n2nc3c(N4CCCC(C(=O)NCc5ccc(C)cc5)C4)nnc(C)c3c2C)cc1` (configuration not stated)?
TGFb inhibitor: -24%; ATXN2 expr inh: inconclusive; HepG2 tox: -46%

What do the screens show for `COc1ccc(O)c(-c2cc(-c3ccc(F)cc3)n[nH]2)c1`?
HT1080 IDH1KD tx: 23µM*; ATXN viability: inactive; TGFb inhibitor: inconclusive; ATXN2 expr inh: 99%; HepG2 tox: -15%; HT1080NT lethal: inconclusive

How did COc1ccc(C(=O)N(Cc2sccc2C)C2CCS(=O)(=O)C2)cc1Cl (configuration not stated) do in these assays?
HepG2 tox: -29%

Results for Clc1ccc(C[n+]2cc(-c3ccccc3)n3c2CCC3)cc1Cl ?
HT1080 IDH1KD tx: inconclusive; ATXN viability: inactive; TGFb inhibitor: -11%; ATXN2 expr inh: -1%; HepG2 tox: 0%; HT1080NT lethal: inconclusive

How did Cc1oc2ccc(O)c(CN(C)Cc3ccccc3)c2c1C(=O)Nc1ccccc1 do in these assays?
TGFb inhibitor: inconclusive; HepG2 tox: 1.8µM*

Results for CCN(CC)CCC(=O)Nc1cccc2c1C(=O)c1ccccc1C2=O ?
HT1080 IDH1KD tx: 15µM*; ATXN viability: inactive; TGFb inhibitor: inconclusive; ATXN2 expr inh: inconclusive; HepG2 tox: -82%; HT1080NT lethal: 18µM*

Results for Cc1ccsc1C(=O)N(Cc1cc2ccc(F)cc2nc1N1CCC(O)CC1)CC1CCCO1 (configuration not stated) ?
ATXN viability: inactive

How did CC(C)OCCCNC(=O)CSc1c2c(nc3ccc(Cl)cc13)CCCC2 do in these assays?
TGFb inhibitor: 11µM*; HepG2 tox: -55%

Results for COc1ccc2[nH]c(=O)cc(C(=O)O)c2c1 ?
HT1080 IDH1KD tx: 5%; ATXN viability: inactive; TGFb inhibitor: 0%; ATXN2 expr inh: 1%; HepG2 tox: 0%; HT1080NT lethal: 8%

How did Cn1cc(-c2csc(C(C)(O)c3cccnc3)n2)cn1 (configuration not stated) do in these assays?
HT1080 IDH1KD tx: 9%; ATXN viability: inactive; TGFb inhibitor: 7%; ATXN2 expr inh: 0%; HepG2 tox: 2.2µM*; HT1080NT lethal: 1%

Results for CC(=O)Nc1ccc(NC(=O)C2(C)Cc3c(-c4cccc(NC(C)=O)c4)ccnc3O2)cc1 (configuration not stated) ?
HT1080 IDH1KD tx: 3%; ATXN viability: inactive; TGFb inhibitor: 6%; ATXN2 expr inh: -3%; HepG2 tox: 0%; HT1080NT lethal: 26%

What do the screens show for `COc1ccc(OC)c2cc3ccccc3cc12`?
HT1080 IDH1KD tx: inconclusive; TGFb inhibitor: -6%; ATXN2 expr inh: 18µM*; HepG2 tox: -7%; HT1080NT lethal: -2%

How did Cc1cc(NC(=O)Nc2ccc(F)cc2)no1 do in these assays?
HT1080 IDH1KD tx: 1%; ATXN viability: inactive; TGFb inhibitor: 2%; ATXN2 expr inh: 23%; HepG2 tox: 15%; HT1080NT lethal: 7%

Results for Cc1ccc(-n2[nH]c3c4c(ccc3c2=O)C(=O)c2ccccc2C4=O)cc1 ?
HT1080 IDH1KD tx: 20%; ATXN viability: inactive; TGFb inhibitor: 9%; ATXN2 expr inh: -19%; HepG2 tox: -7%; HT1080NT lethal: 24%

How did CCc1ccc(OC(=O)/C=C/c2ccco2)cc1 do in these assays?
HT1080 IDH1KD tx: 1%; ATXN viability: inactive; TGFb inhibitor: -5%; ATXN2 expr inh: -4%; HepG2 tox: 0%; HT1080NT lethal: 0%

Results for O=C(Nc1ccccc1C(=O)Nc1nnc(C(F)(F)F)s1)c1ccccc1 ?
HT1080 IDH1KD tx: 4.6µM*; ATXN viability: inconclusive; TGFb inhibitor: inconclusive; ATXN2 expr inh: inconclusive; HepG2 tox: -43%; HT1080NT lethal: 3.3µM*

How did COc1cc(OC)cc(C(=O)NC(=S)NCCc2ccccc2)c1 do in these assays?
HT1080 IDH1KD tx: 35µM*; ATXN viability: inactive; TGFb inhibitor: 12%; ATXN2 expr inh: -50%; HepG2 tox: -14%; HT1080NT lethal: inconclusive

Results for C=CCC[C@@H](Cc1ccc(F)cc1)C(=O)OC[C@@H](Cc1c[nH]c2ccccc12)NC(=O)[C@H](CC=C)CC(=O)N(CCO)Cc1ccccc1 ?
HT1080 IDH1KD tx: inconclusive; TGFb inhibitor: inconclusive; ATXN2 expr inh: inconclusive; HepG2 tox: -17%; HT1080NT lethal: 16µM*

How did CC(=O)Nc1nc(-c2ccc3c(c2)CCN3S(C)(=O)=O)cs1 do in these assays?
HT1080 IDH1KD tx: -3%; ATXN viability: inactive; TGFb inhibitor: 18%; ATXN2 expr inh: 53%; HepG2 tox: 7%; HT1080NT lethal: -1%

How did COc1cccc(/C=N/NC(=O)c2[nH]c(C)c(C(=O)N/N=C/c3cccc(OC)c3O)c2C)c1O do in these assays?
HT1080 IDH1KD tx: -29%; ATXN viability: inactive; TGFb inhibitor: inconclusive; ATXN2 expr inh: 14µM*; HepG2 tox: -46%; HT1080NT lethal: -21%

Results for COc1cc(NC(=O)c2cccc([N+](=O)[O-])c2)ccc1NC(=O)c1ccco1 ?
HT1080 IDH1KD tx: 15%; ATXN viability: inactive; TGFb inhibitor: 0%; ATXN2 expr inh: -31%[11.3 µM]; HepG2 tox: 5%; HT1080NT lethal: 9%

What do the screens show for `COC(=O)c1cc(=O)n(CCc2ccccc2F)c(=Nc2ccc(F)c(Cl)c2)s1`?
HT1080 IDH1KD tx: 18µM*; TGFb inhibitor: inconclusive; ATXN2 expr inh: 27µM*; HepG2 tox: -93%; HT1080NT lethal: 21µM*

From PubChem
